# Source: article PMC7862700, “An all-to-all approach to the identification of sequence-specific readers for epigenetic DNA modifications on cytosine”
# Key:
# Assay in all cases: DAPPL (digital affinity profiling via proximity ligation, sequencing); 10 mM Tris-HCl pH 7.5, 50 mM NaCl, 1 mM DTT, 4% glycerol, room temperature, 30 min; GST-TFs on glutathione beads, 16-mer random dsDNA library, 0.1% formaldehyde crosslink after washing; high values mean tight binding
# Conditions in all cases: protein: recombinant; tags: N-terminal GST; dsDNA, one strand shown
# ERF = target: T1, ERF (Homo sapiens, UniProt P50548 1-548)
# T1 sequence: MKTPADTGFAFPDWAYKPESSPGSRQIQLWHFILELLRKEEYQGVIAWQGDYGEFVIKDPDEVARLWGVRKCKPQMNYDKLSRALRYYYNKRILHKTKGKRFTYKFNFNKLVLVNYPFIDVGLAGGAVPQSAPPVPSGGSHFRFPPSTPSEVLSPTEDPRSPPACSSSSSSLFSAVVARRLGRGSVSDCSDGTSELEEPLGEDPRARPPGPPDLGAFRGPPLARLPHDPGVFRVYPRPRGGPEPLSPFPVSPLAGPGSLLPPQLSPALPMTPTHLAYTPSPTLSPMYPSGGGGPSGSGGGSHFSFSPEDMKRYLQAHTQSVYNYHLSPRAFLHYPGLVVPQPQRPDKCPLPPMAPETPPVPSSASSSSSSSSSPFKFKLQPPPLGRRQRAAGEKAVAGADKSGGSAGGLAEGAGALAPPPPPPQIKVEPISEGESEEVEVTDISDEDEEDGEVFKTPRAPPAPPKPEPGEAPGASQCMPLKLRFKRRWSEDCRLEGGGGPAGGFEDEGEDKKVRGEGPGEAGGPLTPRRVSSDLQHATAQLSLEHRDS
# In short: (§1)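 Binding signal is each hexamer's read frequency for a factor divided by its frequency in the tag-only sample. The factors were GST-fused human transcription factors from yeast, captured on glutathione beads, DNA-barcoded and pooled with that sample. Pools were incubated with 200 nmole of a random double-stranded 16-mer DNA library in Tris/NaCl/DTT/glycerol buffer at room temperature for 30 min, then washed, crosslinked with 0.1% formaldehyde, proximity-ligated with BsaI/T4 ligase (1 h, 37 °C), PCR-amplified and sequenced on an Illumina NextSeq500.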
# ETV3L = target: T2, ETV3L (Homo sapiens, UniProt Q6ZN32 1-361)
# T2 sequence: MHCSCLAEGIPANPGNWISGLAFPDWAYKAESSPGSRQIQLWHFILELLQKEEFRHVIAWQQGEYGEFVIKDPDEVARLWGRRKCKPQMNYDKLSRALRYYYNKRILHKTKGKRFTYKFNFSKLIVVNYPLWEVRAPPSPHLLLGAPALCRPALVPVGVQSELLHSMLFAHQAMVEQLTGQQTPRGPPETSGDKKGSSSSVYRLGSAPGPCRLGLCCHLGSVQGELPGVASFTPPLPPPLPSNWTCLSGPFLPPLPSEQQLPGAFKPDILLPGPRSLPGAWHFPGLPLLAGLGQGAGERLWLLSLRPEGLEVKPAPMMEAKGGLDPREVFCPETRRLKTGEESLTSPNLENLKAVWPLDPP
# In short: as §1
# ETS2 = target: T3, ETS2 (Homo sapiens, UniProt P15036 1-469)
# T3 sequence: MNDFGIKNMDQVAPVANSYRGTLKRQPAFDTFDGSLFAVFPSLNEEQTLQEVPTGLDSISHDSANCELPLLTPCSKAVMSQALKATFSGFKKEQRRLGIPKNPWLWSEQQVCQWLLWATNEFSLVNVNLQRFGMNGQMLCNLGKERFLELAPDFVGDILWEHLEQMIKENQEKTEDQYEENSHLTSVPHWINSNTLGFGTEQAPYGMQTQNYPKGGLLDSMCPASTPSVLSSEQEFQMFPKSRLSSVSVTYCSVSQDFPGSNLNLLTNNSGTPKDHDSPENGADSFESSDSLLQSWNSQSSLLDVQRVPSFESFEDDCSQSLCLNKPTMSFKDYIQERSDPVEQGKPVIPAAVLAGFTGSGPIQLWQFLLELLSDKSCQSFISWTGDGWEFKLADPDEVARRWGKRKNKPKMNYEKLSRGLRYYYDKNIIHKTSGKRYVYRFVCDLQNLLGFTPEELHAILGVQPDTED
# In short: as §1
# SPDEF = target: T4, SPDEF (Homo sapiens, UniProt O95238 1-335)
# T4 sequence: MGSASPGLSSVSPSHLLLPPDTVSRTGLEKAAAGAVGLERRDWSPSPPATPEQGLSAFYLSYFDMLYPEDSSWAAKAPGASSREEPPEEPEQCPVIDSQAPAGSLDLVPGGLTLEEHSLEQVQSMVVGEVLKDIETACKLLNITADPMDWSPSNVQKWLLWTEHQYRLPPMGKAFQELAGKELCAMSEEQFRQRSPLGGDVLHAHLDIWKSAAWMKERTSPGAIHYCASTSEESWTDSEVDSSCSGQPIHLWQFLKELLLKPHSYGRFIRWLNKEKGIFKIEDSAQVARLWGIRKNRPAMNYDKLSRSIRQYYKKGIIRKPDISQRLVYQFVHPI
# In short: as §1
# ETV7 = target: T5, ETV7 (Homo sapiens, UniProt Q9Y603 1-341)
# T5 sequence: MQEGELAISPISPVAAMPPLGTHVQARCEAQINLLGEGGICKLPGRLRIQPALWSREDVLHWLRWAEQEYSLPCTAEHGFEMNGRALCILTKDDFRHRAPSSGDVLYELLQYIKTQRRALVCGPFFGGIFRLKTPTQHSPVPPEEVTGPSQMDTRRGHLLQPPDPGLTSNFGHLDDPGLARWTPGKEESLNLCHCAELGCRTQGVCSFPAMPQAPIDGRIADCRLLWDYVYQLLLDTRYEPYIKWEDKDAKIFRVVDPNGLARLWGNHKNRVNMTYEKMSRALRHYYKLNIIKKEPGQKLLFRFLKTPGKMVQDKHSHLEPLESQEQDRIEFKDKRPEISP
# In short: as §1
# ELF5 = target: T6, ELF5 (Homo sapiens, UniProt Q9UKW6-2 1-255)
# T6 sequence: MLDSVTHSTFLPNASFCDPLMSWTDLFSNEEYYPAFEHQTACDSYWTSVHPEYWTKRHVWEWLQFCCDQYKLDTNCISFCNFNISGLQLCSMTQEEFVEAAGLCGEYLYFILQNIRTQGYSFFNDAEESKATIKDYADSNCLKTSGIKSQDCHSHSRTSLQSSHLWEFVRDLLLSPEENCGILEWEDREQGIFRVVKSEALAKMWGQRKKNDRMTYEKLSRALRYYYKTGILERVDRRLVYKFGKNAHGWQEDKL
# In short: as §1
# ETV3 = target: T7, ETV3 (Homo sapiens, UniProt P41162-2 1-143)
# T7 sequence: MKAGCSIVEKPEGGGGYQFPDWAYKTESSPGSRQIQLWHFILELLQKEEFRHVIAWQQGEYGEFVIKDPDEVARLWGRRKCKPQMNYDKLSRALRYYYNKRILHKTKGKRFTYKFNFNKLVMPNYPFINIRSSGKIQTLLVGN
# In short: as §1
# ETV6 = ETV6 (Homo sapiens, UniProt P41212 1-452)
# In short: as §1
# Chain of ETV6 (P41212 whole entry): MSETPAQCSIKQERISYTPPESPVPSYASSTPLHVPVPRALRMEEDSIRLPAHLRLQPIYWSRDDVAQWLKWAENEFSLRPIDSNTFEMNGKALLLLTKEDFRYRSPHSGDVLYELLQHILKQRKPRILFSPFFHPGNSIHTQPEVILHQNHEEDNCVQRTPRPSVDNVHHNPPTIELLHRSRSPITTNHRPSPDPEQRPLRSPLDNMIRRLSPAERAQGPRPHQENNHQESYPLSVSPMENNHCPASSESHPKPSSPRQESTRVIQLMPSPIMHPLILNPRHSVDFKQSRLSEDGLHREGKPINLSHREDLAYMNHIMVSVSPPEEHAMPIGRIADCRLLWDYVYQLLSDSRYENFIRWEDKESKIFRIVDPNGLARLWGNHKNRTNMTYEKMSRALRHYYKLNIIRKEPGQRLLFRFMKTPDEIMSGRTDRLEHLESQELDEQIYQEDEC
Sequence,binding signal (ERF),binding signal (ETV3L),binding signal (ETS2),binding signal (SPDEF),binding signal (ETV7),binding signal (ELF5),binding signal (ETV3),binding signal (ETV6)
ACTTAC,"1.08 fold enrichment (6-mer frequency, TF over GST control)","1.09 fold enrichment (6-mer frequency, TF over GST control)","1.14 fold enrichment (6-mer frequency, TF over GST control)","1.13 fold enrichment (6-mer frequency, TF over GST control)","1.14 fold enrichment (6-mer frequency, TF over GST control)","1.21 fold enrichment (6-mer frequency, TF over GST control)","1.09 fold enrichment (6-mer frequency, TF over GST control)","1.13 fold enrichment (6-mer frequency, TF over GST control)"
ACGTAC,"1.16 fold enrichment (6-mer frequency, TF over GST control)","1.12 fold enrichment (6-mer frequency, TF over GST control)","1.19 fold enrichment (6-mer frequency, TF over GST control)","1.13 fold enrichment (6-mer frequency, TF over GST control)","1.24 fold enrichment (6-mer frequency, TF over GST control)","1.15 fold enrichment (6-mer frequency, TF over GST control)","1.12 fold enrichment (6-mer frequency, TF over GST control)","1.25 fold enrichment (6-mer frequency, TF over GST control)"
AAGAAT,"1.2 fold enrichment (6-mer frequency, TF over GST control)","1.15 fold enrichment (6-mer frequency, TF over GST control)","1.11 fold enrichment (6-mer frequency, TF over GST control)","1.07 fold enrichment (6-mer frequency, TF over GST control)","1.1 fold enrichment (6-mer frequency, TF over GST control)","1.15 fold enrichment (6-mer frequency, TF over GST control)","1.14 fold enrichment (6-mer frequency, TF over GST control)","1.08 fold enrichment (6-mer frequency, TF over GST control)"
CGTACA,"1.21 fold enrichment (6-mer frequency, TF over GST control)","1.17 fold enrichment (6-mer frequency, TF over GST control)","1.18 fold enrichment (6-mer frequency, TF over GST control)","1.2 fold enrichment (6-mer frequency, TF over GST control)","1.25 fold enrichment (6-mer frequency, TF over GST control)","1.17 fold enrichment (6-mer frequency, TF over GST control)","1.14 fold enrichment (6-mer frequency, TF over GST control)","1.2 fold enrichment (6-mer frequency, TF over GST control)"
CAACTG,"1.18 fold enrichment (6-mer frequency, TF over GST control)","1.17 fold enrichment (6-mer frequency, TF over GST control)","1.13 fold enrichment (6-mer frequency, TF over GST control)","1.08 fold enrichment (6-mer frequency, TF over GST control)","1.06 fold enrichment (6-mer frequency, TF over GST control)","1.08 fold enrichment (6-mer frequency, TF over GST control)","1.16 fold enrichment (6-mer frequency, TF over GST control)","1.12 fold enrichment (6-mer frequency, TF over GST control)"
AGCGAC,"1.32 fold enrichment (6-mer frequency, TF over GST control)","1.13 fold enrichment (6-mer frequency, TF over GST control)","1.15 fold enrichment (6-mer frequency, TF over GST control)","1.01 fold enrichment (6-mer frequency, TF over GST control)","1.22 fold enrichment (6-mer frequency, TF over GST control)","1.2 fold enrichment (6-mer frequency, TF over GST control)","1.14 fold enrichment (6-mer frequency, TF over GST control)","1.17 fold enrichment (6-mer frequency, TF over GST control)"
CTATCC,"1.38 fold enrichment (6-mer frequency, TF over GST control)","1.4 fold enrichment (6-mer frequency, TF over GST control)","1.35 fold enrichment (6-mer frequency, TF over GST control)","1.63 fold enrichment (6-mer frequency, TF over GST control)","1.46 fold enrichment (6-mer frequency, TF over GST control)","1.45 fold enrichment (6-mer frequency, TF over GST control)","1.27 fold enrichment (6-mer frequency, TF over GST control)","1.32 fold enrichment (6-mer frequency, TF over GST control)"
TGACAT,"1.21 fold enrichment (6-mer frequency, TF over GST control)","1.28 fold enrichment (6-mer frequency, TF over GST control)","1.3 fold enrichment (6-mer frequency, TF over GST control)","1.25 fold enrichment (6-mer frequency, TF over GST control)","1.25 fold enrichment (6-mer frequency, TF over GST control)","1.22 fold enrichment (6-mer frequency, TF over GST control)","1.26 fold enrichment (6-mer frequency, TF over GST control)","1.37 fold enrichment (6-mer frequency, TF over GST control)"
